# Values without a mark were called inactive. Inconclusive results are not listed. A call without a number means that no potency is given here. The source made the active and inactive calls. Unless noted, calls follow the shape of the dose curve; as a rule, active = well fitted curve in the direction sought with a large enough effect; inconclusive = small, poorly fitted or top-dose-only effect, or another doubt; inactive = no such curve, though single readings can be large; an effect the other way counts as inactive or inconclusive.
# Experiments:
# [1] = molecular target: Rap guanine nucleotide exchange factor 3 (Homo sapiens) (UniProt O95398); assay: Confirmatory qHTS for antagonist of cAMP-regulated guanine nucleotide exchange factor 3 (EPAC1) (AID 1645880); conditions: EPAC1 Rap1B-BODIPY-GDP exchange, fluorescence; activity, negative = inhibition: at 115 µM (top of the series); also: nearly all actives have a fitted effect of over 55% in size; also: potency is read from the fitted curve at half-maximal effect
# Procedure, shortened: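 Nucleotide exchange uses 100 nM EPAC1, 250 nM RAP1B-BODIPY-GDP and 50 uM GDP, with compounds in a concentration-titration series. After 5 min at room temperature, fluorescence (480 nm ex/540 nm em) is read every 5 min for 30 min. Data are normalized to control ATA and DMSO.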
# [2] = molecular target: Rap guanine nucleotide exchange factor 4 (Homo sapiens) (UniProt Q8WZA2); assay: Confirmatory qHTS for antagonist of cAMP-regulated guanine nucleotide exchange factor 4 (EPAC2) (AID 1645885); also: nearly all actives have a fitted effect of over 25% in size; also: potency is read from the fitted curve at half-maximal effect
# [3] = molecular target: Rap guanine nucleotide exchange factor 3 (Homo sapiens) (UniProt O95398); assay: Counterscreen qHTS for antagonist of cAMP-regulated guanine nucleotide exchange factor 3 (EPAC1) (AID 1645888); also: potency is read from the fitted curve at half-maximal effect;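 as to activity change, negative = inhibition: fluorescence loss as bound BODIPY-GDP is released from Rap1B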
# Procedure, shortened: (§1)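 Measured: fluorescence of BODIPY-GDP bound to Rap1B, which falls as exchange proceeds. Conditions include 50 uM competing GDP, 5 and 30 min reads, and a later cAMP challenge for antagonist detection.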
# [4] = molecular target: Rap guanine nucleotide exchange factor 4 (Homo sapiens) (UniProt Q8WZA2); assay: Confirmatory qHTS for agonist of cAMP-regulated guanine nucleotide exchange factor 4 (EPAC2) (AID 1645884);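 also: nucleotide exchange releases bodipy-GDP from Rap1 and this lowers its fluorescence; nearly all actives have a fitted effect of over 65% in size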
# [5] = molecular target: Rap guanine nucleotide exchange factor 3 (Homo sapiens) (UniProt O95398); assay: Counterscreen qHTS for agonist of cAMP-regulated guanine nucleotide exchange factor 3 (EPAC1) (AID 1645889); also: nearly all actives have a fitted effect of over 40% in size; also: potency is read from the fitted curve at half-maximal effect
# Procedure, shortened: as §1
# [6] = molecular target: Tumor susceptibility gene 101 protein (Homo sapiens) (UniProt Q99816); assay: qHTS Assay for Iinhibitors of HIV-1 Budding by Blocking the Interaction of PTAP/TSG101: Hit Validation (AID 651600); also: nearly all actives have a fitted effect of over 70% in size; also: potency is read from the fitted curve at half-maximal effect
# Procedure, shortened: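 Fluorescence polarization binding assay: Tsg101 binding domain (10 uM final) pre-dispensed with compounds, then FITC-labeled PTAP-motif peptide (50 nM final) added; 20 min at r.t. in HEPES pH 7.5 buffer with NaCl, Tween 20, EDTA, TCEP.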
# [7] = molecular target: Lysosomal acid glucosylceramidase (Homo sapiens) (UniProt P04062); assay: Glucocerebrosidase-p2 (AID 348; in the data active = potency below about 10 µM; also: potency is read from the fitted curve at half-maximal effect); conditions: purified GBA, blue fluorogenic substrate, 40 min
# Procedure, shortened: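 Compounds titrated from 0.6 nM upwards against 0.2 nM enzyme in pH 5.9 citric acid/KH2PO4, taurocholate, tween-20; blue fluorogenic substrate 80 uM, 40 min room temperature, stopped and read Ex 365/Em 440 for AC50.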
# [8] = AP1 Signaling Pathway (AID 357; active = well fitted curve in either direction with a large enough effect, not every such curve was filed as active;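 also: ME-180 reporter cells stimulated with EGF at its EC50 level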); conditions: ME-180 AP-1-bla reporter, EGF-induced, beta-lactamase ratio, 5 h; at 7.69 µM (top of the series) unless noted
# Procedure, shortened: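 A ratiometric CCF4 readout (405 nm excitation; 460 and 530 nm emission) quantified AP-1-driven beta-lactamase in ME-180 cells after 5 h with compound and EC50 EGF; AC50 values were derived for activators and inhibitors.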
# [9] = molecular target: Cytochrome P450 1A2 (Homo sapiens) (UniProt P05177); assay: p450-cyp1a2 (AID 410; calls by dose curve; also: potency is read from the fitted curve at half-maximal effect)
# Procedure, shortened: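 Human CYP1A2 (20nM) demethylated Luciferin-ME at its Km (100uM) in 100mM KPO4. After 10 min compound preincubation, NADPH regeneration ran the reaction 60 min at room temperature. Luciferin was read by luminescence, normalized to 57 uM furafylline.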
# [10] = NFAT Signaling Pathway (AID 444; active = well fitted curve in either direction with a large enough effect, not every such curve was filed as active;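 also: carbachol stimulus at about its EC50 of 1 µM final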); conditions: Jurkat NFAT-bla M1, carbachol, beta-lactamase ratio, 5 h; at 7.69 µM (top of the series) unless noted
# Procedure, shortened: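 Jurkat cells carrying an NFAT-driven β-lactamase reporter and co-transfected muscarinic M1 receptor were treated with compound plus carbachol (1 uM final, an EC50 level) for 5 h at 37 °C. CCF4 loading followed for 1 h at RT; 460/530 nm ratio gave %activity.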
# [11] = Stat Signaling Pathway (AID 446; active = well fitted curve in either direction with a large enough effect, not every such curve was filed as active;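 also: ME-180 cervical cancer cells given 40 pM IL-6 alongside compound; SIE-controlled beta-lactamase reporter measured as 460/530 nm FRET emission ratio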)
# Procedure, shortened: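 Reporter line: ME-180 cervical carcinoma, SIE-beta-lactamase. Treatment: compound with 40 pM IL-6, 5 hrs, 37 C, in low-serum OPTI-MEM with 10 mM HEPES pH 7.3. Detection: 460/530 nm fluorescence.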
# [12] = molecular target: Glucocorticoid receptor (Homo sapiens) (UniProt P04150); assay: GR-EFC Redistribution (AID 451; calls by dose curve; also: potency is read from the fitted curve at half-maximal effect); conditions: CHO-K1 GR-EFC translocation, beta-gal luminescence, 2 h
# Procedure, shortened: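 CHO-K1 cells stably expressing nuclear-localized β-gal enzyme acceptor and GR fused C-terminally to the enzyme donor fragment; ligand-driven nuclear translocation restores β-gal by complementation. Compounds titrated up to 46 uM final, 2 h at 37 °C; luminescence read.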
# [13] = molecular target: Mitogen-activated protein kinase 10 (Mus musculus) (UniProt Q61831); assay: JNK3 AlphaScreen Assay (AID 530; active = well fitted curve in either direction with a large enough effect, not every such curve was filed as active;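 also: kinase came from lysate of stimulated human HepG2 cells; signal reports phosphorylation of biotinylated GST-cJun 1-79 at Ser73 with 10 µM ATP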)
# Procedure, shortened: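 JNK3 came from HepG2 lysates pre-activated with IL-1beta and TNF-alpha and phosphorylated biotinylated GST-cJun (1-79) at 10 uM ATP, pH 7.6, room temperature. Compounds were titrated. AlphaScreen signal used anti-phospho-cJun (Ser73) antibody.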
# [14] = molecular target: 3',5'-cyclic-AMP phosphodiesterase 4B (Homo sapiens) (UniProt Q07343); assay: qHTS Assay for Inhibitors of PDE-IV (AID 607; active = well fitted activation curve with a large enough effect in the main read-out, with a control signal flat, not every such curve was filed as active)
# Procedure, shortened: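 Cell-based read-out of cAMP via a modified cyclic nucleotide-gated channel and membrane potential dye (535/590 nm) in HEK293 cells expressing PDE4 endogenously. Compounds tested up to 22.9 uM final; 100 uM RO 20-1724 reference.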
# [15] = molecular target: Cytochrome P450 2C19 (Homo sapiens) (UniProt P33261); assay: qHTS Assay for Inhibitors and Substrates of Cytochrome P450 2C19 (AID 899); also: potency is read from the fitted curve at half-maximal effect; nearly all actives have a fitted effect of over 60% in size
# Procedure, shortened: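 NADPH-dependent conversion of Luciferin-H EGE (10uM, at KM) by 5nM enzyme in 50mM KPO4, 60 min at 37C following 10 min compound preincubation. Stopped with luciferin detection buffer; luminescence read after 20 min.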
# Sequence of Rap guanine nucleotide exchange factor 3 (Homo sapiens) (O95398 whole entry, looked up): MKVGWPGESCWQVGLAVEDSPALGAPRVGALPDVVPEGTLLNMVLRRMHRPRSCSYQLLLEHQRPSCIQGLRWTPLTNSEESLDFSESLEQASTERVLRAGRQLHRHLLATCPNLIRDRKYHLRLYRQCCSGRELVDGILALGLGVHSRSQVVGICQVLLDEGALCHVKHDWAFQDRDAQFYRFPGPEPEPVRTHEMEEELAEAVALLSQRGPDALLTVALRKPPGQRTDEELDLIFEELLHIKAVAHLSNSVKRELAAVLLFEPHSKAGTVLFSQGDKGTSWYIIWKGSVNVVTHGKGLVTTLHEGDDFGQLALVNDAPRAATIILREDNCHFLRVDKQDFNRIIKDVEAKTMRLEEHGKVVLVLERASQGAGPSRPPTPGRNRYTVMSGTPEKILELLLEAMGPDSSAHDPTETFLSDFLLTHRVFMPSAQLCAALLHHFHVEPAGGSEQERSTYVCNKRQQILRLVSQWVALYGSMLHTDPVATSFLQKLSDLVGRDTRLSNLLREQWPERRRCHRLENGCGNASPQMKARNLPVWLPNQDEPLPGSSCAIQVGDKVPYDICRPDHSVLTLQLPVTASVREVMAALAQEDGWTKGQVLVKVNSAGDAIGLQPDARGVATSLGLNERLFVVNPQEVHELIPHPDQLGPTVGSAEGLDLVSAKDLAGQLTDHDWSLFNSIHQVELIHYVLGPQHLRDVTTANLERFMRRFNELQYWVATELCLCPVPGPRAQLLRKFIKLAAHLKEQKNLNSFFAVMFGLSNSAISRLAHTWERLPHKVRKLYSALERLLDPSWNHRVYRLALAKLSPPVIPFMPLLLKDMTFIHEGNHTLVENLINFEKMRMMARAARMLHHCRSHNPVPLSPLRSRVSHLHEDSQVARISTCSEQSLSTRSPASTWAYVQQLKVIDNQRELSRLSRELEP
# Sequence of Rap guanine nucleotide exchange factor 4 (Homo sapiens) (Q8WZA2 whole entry, looked up): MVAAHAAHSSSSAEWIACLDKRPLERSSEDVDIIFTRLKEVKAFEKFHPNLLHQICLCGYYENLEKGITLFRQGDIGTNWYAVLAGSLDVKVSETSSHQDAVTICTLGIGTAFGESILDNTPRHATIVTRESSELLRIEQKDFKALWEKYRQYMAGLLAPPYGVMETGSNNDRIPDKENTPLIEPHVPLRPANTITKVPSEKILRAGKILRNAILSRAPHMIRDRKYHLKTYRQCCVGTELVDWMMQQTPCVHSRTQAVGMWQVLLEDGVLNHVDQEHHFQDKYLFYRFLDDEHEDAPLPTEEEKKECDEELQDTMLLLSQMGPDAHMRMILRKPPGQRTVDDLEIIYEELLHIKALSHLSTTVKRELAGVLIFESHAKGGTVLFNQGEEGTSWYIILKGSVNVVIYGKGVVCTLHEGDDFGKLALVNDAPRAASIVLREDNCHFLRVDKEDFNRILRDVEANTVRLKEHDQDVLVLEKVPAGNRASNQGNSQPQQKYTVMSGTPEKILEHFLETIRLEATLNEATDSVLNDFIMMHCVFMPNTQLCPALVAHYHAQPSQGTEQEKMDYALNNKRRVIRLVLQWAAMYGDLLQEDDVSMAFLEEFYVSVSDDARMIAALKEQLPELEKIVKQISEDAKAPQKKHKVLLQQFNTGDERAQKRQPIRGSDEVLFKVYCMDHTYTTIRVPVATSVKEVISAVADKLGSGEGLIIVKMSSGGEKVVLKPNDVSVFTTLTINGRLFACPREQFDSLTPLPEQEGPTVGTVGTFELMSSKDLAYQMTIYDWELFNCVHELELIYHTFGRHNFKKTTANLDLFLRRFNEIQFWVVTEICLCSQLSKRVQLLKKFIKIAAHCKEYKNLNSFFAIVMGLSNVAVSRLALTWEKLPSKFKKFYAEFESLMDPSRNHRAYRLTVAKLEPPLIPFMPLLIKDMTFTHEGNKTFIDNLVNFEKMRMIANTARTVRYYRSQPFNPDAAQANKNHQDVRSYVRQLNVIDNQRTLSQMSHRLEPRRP
# Sequence of Tumor susceptibility gene 101 protein (Homo sapiens) (Q99816 whole entry, looked up, the tested form may be a part): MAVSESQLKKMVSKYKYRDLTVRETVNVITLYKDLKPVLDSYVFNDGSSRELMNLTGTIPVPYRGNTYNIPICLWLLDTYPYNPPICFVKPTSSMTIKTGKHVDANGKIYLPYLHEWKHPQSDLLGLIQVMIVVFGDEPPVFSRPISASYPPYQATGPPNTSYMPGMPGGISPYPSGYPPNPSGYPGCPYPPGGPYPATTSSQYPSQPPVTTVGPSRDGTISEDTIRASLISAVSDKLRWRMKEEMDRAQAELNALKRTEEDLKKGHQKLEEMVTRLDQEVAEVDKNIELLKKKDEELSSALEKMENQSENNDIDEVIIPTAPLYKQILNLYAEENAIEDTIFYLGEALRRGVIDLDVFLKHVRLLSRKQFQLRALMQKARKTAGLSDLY
# Sequence of Cytochrome P450 1A2 (Homo sapiens) (P05177 whole entry, looked up): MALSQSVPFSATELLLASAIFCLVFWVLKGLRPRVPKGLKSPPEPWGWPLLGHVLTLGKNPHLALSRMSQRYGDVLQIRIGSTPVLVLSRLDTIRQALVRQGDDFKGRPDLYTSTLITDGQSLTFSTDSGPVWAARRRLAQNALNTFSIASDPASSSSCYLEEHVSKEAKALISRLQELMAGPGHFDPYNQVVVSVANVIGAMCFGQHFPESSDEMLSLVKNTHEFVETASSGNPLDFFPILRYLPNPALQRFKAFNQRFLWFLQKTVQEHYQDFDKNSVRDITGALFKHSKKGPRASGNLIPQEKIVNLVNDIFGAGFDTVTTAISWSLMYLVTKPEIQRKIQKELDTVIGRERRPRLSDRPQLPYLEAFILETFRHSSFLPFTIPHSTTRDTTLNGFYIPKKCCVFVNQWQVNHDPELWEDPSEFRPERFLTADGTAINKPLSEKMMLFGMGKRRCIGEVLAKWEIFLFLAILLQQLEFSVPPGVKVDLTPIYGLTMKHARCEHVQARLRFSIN
# Sequence of 3',5'-cyclic-AMP phosphodiesterase 4B (Homo sapiens) (Q07343 whole entry, looked up): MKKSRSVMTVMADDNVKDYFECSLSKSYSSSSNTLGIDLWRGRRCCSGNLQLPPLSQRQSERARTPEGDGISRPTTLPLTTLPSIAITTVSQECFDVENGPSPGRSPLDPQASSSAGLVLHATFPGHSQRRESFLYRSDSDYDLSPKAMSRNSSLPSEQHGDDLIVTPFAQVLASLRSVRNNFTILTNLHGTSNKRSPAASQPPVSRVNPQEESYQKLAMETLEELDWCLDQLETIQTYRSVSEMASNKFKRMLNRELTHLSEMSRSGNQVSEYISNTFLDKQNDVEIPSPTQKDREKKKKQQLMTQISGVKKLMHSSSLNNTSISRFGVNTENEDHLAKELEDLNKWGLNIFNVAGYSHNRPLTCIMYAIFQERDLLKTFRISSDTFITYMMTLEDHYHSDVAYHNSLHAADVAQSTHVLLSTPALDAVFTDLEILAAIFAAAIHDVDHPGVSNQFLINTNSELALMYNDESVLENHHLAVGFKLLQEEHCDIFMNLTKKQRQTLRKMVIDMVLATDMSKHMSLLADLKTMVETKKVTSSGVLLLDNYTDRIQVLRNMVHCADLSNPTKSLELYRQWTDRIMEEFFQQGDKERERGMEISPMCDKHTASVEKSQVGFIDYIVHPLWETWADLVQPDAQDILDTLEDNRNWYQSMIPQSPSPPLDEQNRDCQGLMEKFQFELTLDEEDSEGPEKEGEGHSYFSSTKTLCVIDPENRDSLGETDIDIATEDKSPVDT
# Sequence of Glucocorticoid receptor (Homo sapiens) (P04150 whole entry, looked up, the tested form may be a part): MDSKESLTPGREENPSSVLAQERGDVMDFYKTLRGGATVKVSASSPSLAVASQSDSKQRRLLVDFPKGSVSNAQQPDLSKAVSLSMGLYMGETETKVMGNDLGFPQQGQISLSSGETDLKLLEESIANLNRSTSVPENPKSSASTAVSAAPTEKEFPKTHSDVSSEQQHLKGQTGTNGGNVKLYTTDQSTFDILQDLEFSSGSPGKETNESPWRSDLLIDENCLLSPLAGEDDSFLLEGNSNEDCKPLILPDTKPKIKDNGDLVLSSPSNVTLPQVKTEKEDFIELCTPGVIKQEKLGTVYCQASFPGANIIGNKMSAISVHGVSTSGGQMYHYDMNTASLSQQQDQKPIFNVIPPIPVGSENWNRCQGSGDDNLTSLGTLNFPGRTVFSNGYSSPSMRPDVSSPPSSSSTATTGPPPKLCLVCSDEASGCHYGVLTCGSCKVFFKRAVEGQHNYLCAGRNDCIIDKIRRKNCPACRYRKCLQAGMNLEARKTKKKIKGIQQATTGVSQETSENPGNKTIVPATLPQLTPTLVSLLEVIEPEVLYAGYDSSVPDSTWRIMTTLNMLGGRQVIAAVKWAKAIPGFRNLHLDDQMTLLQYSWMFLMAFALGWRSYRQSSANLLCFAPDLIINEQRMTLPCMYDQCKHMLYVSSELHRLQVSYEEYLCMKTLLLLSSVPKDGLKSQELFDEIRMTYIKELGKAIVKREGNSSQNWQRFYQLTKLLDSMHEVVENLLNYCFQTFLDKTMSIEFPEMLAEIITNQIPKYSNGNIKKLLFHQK
# Sequence of Cytochrome P450 2C19 (Homo sapiens) (P33261 whole entry, looked up): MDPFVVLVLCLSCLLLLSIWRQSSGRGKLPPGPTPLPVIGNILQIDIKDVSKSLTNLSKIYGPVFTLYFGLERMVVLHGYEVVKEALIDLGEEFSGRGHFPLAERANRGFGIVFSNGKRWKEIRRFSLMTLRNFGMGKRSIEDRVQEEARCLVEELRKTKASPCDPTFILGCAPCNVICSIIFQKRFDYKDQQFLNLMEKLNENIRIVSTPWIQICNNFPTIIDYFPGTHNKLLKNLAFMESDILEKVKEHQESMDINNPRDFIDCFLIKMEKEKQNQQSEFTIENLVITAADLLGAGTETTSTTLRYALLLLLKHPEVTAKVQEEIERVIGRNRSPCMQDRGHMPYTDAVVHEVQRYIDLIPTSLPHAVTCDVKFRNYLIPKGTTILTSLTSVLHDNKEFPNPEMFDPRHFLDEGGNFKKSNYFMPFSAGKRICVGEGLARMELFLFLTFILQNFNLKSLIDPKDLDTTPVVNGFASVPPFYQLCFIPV
smiles,measurement,setting,value
CCN(CC)c1ccc(C=C2SC(=S)NC2=O)cc1,Potency,[1],inactive
same,Potency,[2],84.9 µM (active)
same,Potency,[3],inactive
COC(=O)c1cc2oc(C)cc2n1Cc1ccc(C)cc1,Potency,[1],inactive
same,Potency,[4],inactive
same,Potency,[3],inactive
same,Potency,[5],inactive
COc1ccc(C(=O)Nc2nc(-c3ccc(OC)cc3)c(-c3ccc([N+](=O)[O-])cc3)s2)cc1,Potency,[1],inactive
same,Potency,[2],inactive
same,Potency,[3],inactive
same,Potency,[5],63.1 µM (active)
CCN1CCN(c2ccc(S(=O)(=O)N3CCCCC3)cc2NC(=O)c2cccc(OC(F)F)c2)CC1,Potency,[1],inactive
same,Potency,[2],inactive
same,Potency,[3],inactive
same,Potency,[5],inactive
CN1C(=O)c2cccc3c(N)ccc(c23)C1=O,Potency,[6],5.8 µM (active)
same,Potency,[1],inactive
same,Potency,[2],inactive
same,Potency,[3],inactive
same,Potency,[5],10 µM (active)
O=C(NCCOc1ccccc1F)c1ccccc1SCc1ccc(F)cc1,Potency,[1],inactive
same,Potency,[2],10.7 µM (active)
same,Potency,[3],inactive
same,Potency,[5],inactive
Nc1ccc2nc3c(=O)n(C4CCCCC4)c(=O)[nH]c3nc2c1,Potency,[6],6.51 µM (active)
same,Potency,[1],inactive
same,Potency,[2],inactive
same,Potency,[3],inactive
same,Potency,[5],22.4 µM (active)
COc1ccc(C2CC(c3cccs3)=NN2c2ccc(C=O)cc2)cc1 (stereo unspecified),Potency,[1],inactive
same,Potency,[2],inactive
same,Potency,[3],inactive
same,Potency,[5],44.7 µM (active)
O=C(NC1CCCC1)c1cccc2c1C(=O)c1ccc(N3CCCCC3)cc1S2(=O)=O,Potency,[1],inactive
same,Potency,[2],inactive
same,Potency,[3],inactive
same,Potency,[5],inactive
Cc1ccc(S(=O)(=O)/N=C2\C=C(NS(=O)(=O)c3ccccc3)C(=O)c3ccccc32)cc1,Potency,[1],26.9 µM (active)
same,Potency,[2],16.9 µM (active)
same,Potency,[3],inactive
same,Potency,[5],inactive
COc1ccccc1C(=O)Oc1ccc2c(c1)O/C(=C\c1ccncc1)C2=O,Potency,[1],inactive
same,Potency,[2],84.9 µM (active)
same,Potency,[3],inactive
same,Potency,[5],35.5 µM (active)
N=C(N)c1ccc(N=Nc2c(O)ccc3c2[nH]c2ccccc23)cc1,Potency,[7],> 11.4 µM
same,"activity change, negative = inhibition",[8],13.5%
same,Potency,[9],1.58 µM (active)
same,"activity change, negative = inhibition",[10],8.15%
same,outcome,[11],inactive
same,Potency,[12],> 9.22 µM
same,"activity change, negative = inhibition",[13],-6.35% [at 11.4 µM]
same,Potency,[14],inactive
same,Potency,[15],1.26 µM (active)
same,Potency,[1],56.2 µM (active)
same,Potency,[2],inactive
same,"activity change, negative = inhibition",[3],-5.36% [at 30.8 µM]
same,activation,[5],33.2% [at 30.8 µM]
COC(=O)c1sc(S(=O)(=O)N2CCCCC2C)c(C(=O)OC)c1C (stereo unspecified),Potency,[1],inactive
same,Potency,[2],53.6 µM (active)
same,Potency,[3],inactive
same,Potency,[5],inactive
O=C1C=C(c2c(O)ccc3ccccc23)c2ccccc2C1=O,Potency,[1],67.5 µM (active)
same,Potency,[2],47.8 µM (active)
same,Potency,[3],inactive
same,Potency,[5],35.5 µM (active)
COc1ccc(C(=O)N(CCc2ccccc2)Cc2cccs2)c(OC)c1,Potency,[1],inactive
same,Potency,[2],inactive
same,Potency,[3],inactive
same,Potency,[5],inactive
Brc1ccc(CSc2nccn2-c2ccccc2)cc1,Potency,[1],inactive
same,Potency,[2],inactive
same,Potency,[3],inactive
same,Potency,[5],1.58 µM (active)
CCN1CCc2c(sc(NC(=O)Nc3ccc(Cl)c(Cl)c3)c2C(N)=O)C1,Potency,[1],inactive
same,Potency,[2],84.9 µM (active)
same,Potency,[3],100 µM (active)
O=C1CC2(CCN(S(=O)(=O)c3ccccc3F)CC2)Oc2ccccc21,Potency,[1],inactive
same,Potency,[2],inactive
same,Potency,[3],inactive
same,Potency,[5],10 µM (active)
COc1ccc2c(c1)CCC1C2=NN(/C(C)=C/C(C)=O)C1c1cccc(F)c1 (stereo unspecified),Potency,[1],inactive
same,Potency,[2],84.9 µM (active)
same,Potency,[3],inactive
CNC(=O)c1csc(Cc2c(Cl)sc3ccc(Cl)cc23)n1,Potency,[1],inactive
same,Potency,[2],inactive
same,Potency,[3],inactive
N#Cc1cc(Br)ccc1N=C1CCCN1c1ccccc1,Potency,[1],inactive
same,Potency,[2],3.01 µM (active)
same,Potency,[3],inactive
same,Potency,[5],inactive
Cc1ccc(-c2nc3ccc(C)cn3c2CC2CCCCC2)cc1,Potency,[1],inactive
same,Potency,[2],inactive
same,Potency,[3],inactive
Oc1ccc(N=Cc2sc3ccccc3c2Cl)cc1,Potency,[1],inactive
same,Potency,[2],inactive
same,Potency,[3],inactive
same,Potency,[5],inactive
CC(C)(C)c1ccc(-n2nc(C#N)c(Cl)cc2=O)cc1,Potency,[1],42.6 µM (active)
same,Potency,[2],0.338 µM (active)
same,Potency,[3],inactive
COc1ccccc1N1N=C(C(=O)c2ccccc2)C2C(=O)N(c3ccc(Br)cc3)C(=O)C21 (stereo unspecified),Potency,[1],inactive
same,Potency,[2],inactive
same,Potency,[3],inactive
same,Potency,[5],17.8 µM (active)
COc1ccc(CCNC(=S)N2CCN(S(=O)(=O)c3ccc(F)cc3)CC2)cc1,Potency,[1],inactive
same,Potency,[2],inactive
same,Potency,[3],inactive
CCN(CC)c1ccc(/C=C/C(=O)c2ccc(Br)cc2)cc1,Potency,[6],inactive
same,Potency,[1],inactive
same,Potency,[2],inactive
same,"activity change, negative = inhibition",[3],192% [at 30.8 µM]
same,Potency,[5],14.1 µM (active)
COc1cccc(/C(O)=C/c2nc3ccc(C(=O)NCCc4cccc(C)c4)cc3[nH]c2=O)c1,Potency,[1],inactive
same,Potency,[2],inactive
same,Potency,[3],inactive
same,Potency,[5],inactive
COc1ccccc1N1CCN(C(=O)c2ccc(S(=O)(=O)N3CCCC3)cc2)CC1,Potency,[1],inactive
same,Potency,[2],inactive
same,Potency,[3],inactive
same,Potency,[5],inactive
CC1=CC2=NC(=O)/C(=C/c3coc4ccccc4c3=O)C(=N)N2O1,Potency,[1],inactive
same,Potency,[2],75.7 µM (active)
same,Potency,[3],inactive
same,Potency,[5],39.8 µM (active)
CC(C)CC1=NN2C(=N)/C(=C\c3coc4ccccc4c3=O)C(=O)N=C2S1,Potency,[1],inactive
same,Potency,[2],inactive
same,"activity change, negative = inhibition",[3],51.1% [at 30.8 µM]
same,Potency,[5],12.6 µM (active)
N#C/C(=C\c1ccc(Sc2ccc(Cl)cc2)o1)c1nc2ccccc2[nH]1,Potency,[1],inactive
same,Potency,[2],inactive
same,Potency,[3],inactive
COC(=O)c1ccc(Cn2nc(-c3cc(C)ccc3C)ccc2=O)cc1,Potency,[1],inactive
same,Potency,[2],inactive
same,Potency,[3],inactive
same,Potency,[5],inactive
CCN1C(=O)C(=CC=CN(C)c2ccccc2)SC1=S,Potency,[1],inactive
same,Potency,[2],inactive
same,"activity change, negative = inhibition",[3],12.2% [at 30.8 µM]
same,Potency,[5],11.2 µM (active)
O=S(=O)(c1ccc(Cl)c2ccccc12)N1CCCC1,Potency,[1],inactive
same,Potency,[2],inactive
same,Potency,[3],inactive
same,Potency,[5],inactive
COc1ccc(NC(=O)NS(=O)(=O)c2ccc(C)cc2)cn1,Potency,[1],inactive
same,Potency,[2],inactive
same,Potency,[3],inactive
same,Potency,[5],63.1 µM (active)
CC(=O)/C(=N\Nc1ccccc1)Sc1cccc2cccnc12,Potency,[1],inactive
same,Potency,[2],84.9 µM (active)
same,Potency,[3],inactive

# — PubChem BioAssay (NCATS)
